Values joined by “and” are separate entries in the source; they are usually repeats but may differ in a detail not shown here. Equal values may be shown once. Inconclusive results are not listed. The source holds several records for some structures; these can differ, active in one and inactive in another. Active and inactive are the calls of the source. Unless noted, calls come from the whole dose curve; as a rule, active = well fitted curve in the direction sought with a large enough effect in the repeat runs; inconclusive = weak or mixed curves; inactive = no such curve, though single readings can be large; an effect the other way counts as inactive or inconclusive.

Assay [1] is described as follows: qHTS assay to identify small molecule agonists of the vitamin D receptor (VDR) signaling pathway - cell viability counter screen (AID 743224). Note: nearly all actives have a fitted effect of over 50% in size. Note: potency is the fitted concentration of half-maximal effect. To be noted: VDR-bla HEK293T viability, CellTiter-Glo luminescence, 16 h; series mostly up to 62.6 µM. Put shortly:
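VDR-bla cells, 4 h after plating, exposed to compounds for 16 h at 37C; viability then read in the same wells as CellTiter-Glo luminescence after 30 min at room temperature, following the bla FRET read.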

Assay [2] is described as follows: qHTS assay to identify small molecule antagonists of the vitamin D receptor (VDR) signaling pathway - cell viability counter screen (AID 743225). Note: nearly all actives have a fitted effect of over 50% in size. Note: potency is the fitted concentration of half-maximal effect. To be noted: VDR-bla HEK293T viability, CellTiter-Glo luminescence, 16 h; series mostly up to 61 µM. Put shortly: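 HEK293T VDR-bla; cpd + 1a,25-(OH)2D3 3 nM final, 16 h 37C/5% CO2; B/G FRET substrate 2 h RT; then CellTiter-Glo 30 min RT, luminescence.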

A short description of assay [3]: qHTS assay to identify small molecule agonists of the endoplasmic reticulum stress response signaling pathway (AID 1159516; active = well fitted activation curve with a large enough effect in the signal ratio in the repeat runs, not every such curve was filed as active; the % refers to the signal ratio). As to conditions: ESRE-bla HeLa, ER stress beta-lactamase reporter, 5 h; series mostly up to 61 µM. Put shortly: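 CellSensor ESRE-bla HeLa cells, 1,500 per well, plated overnight, then exposed to compounds for 5 hr at 37 C. Beta-lactamase reporter read with LiveBLAzer B/G FRET substrate after 2 hr at room temperature, 405 nm excitation, 460 and 530 nm emission.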
For orientation: In qHTS, concentration-response curves come from the screen itself.

Assay [4] is described as follows: qHTS assay to identify small molecule agonists of the endoplasmic reticulum stress response signaling pathway - cell viability counter screen (AID 1159517; calls by dose curve; note: nearly all actives have a fitted effect of over 50% in size). To be noted: ESRE-bla HeLa viability, CellTiter-Glo luminescence, 5 h; series mostly up to 61 µM. The essentials:
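Cells, HeLa ESRE-bla; density, 1,500/well; dosing, 5 hr at 37 C, 5% CO2; readout, CellTiter-Glo luminescence after 30 min RT.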

Assay [5] can be described thus: qHTS assay to identify small molecule antagonists of the retinoid-related orphan receptor gamma (ROR-gamma) signaling pathway - cell viability counter screen (AID 1159520). Note: nearly all actives have a fitted effect of over 50% in size. As to conditions: Tet-on RORgamma CHO cells viability, ATP luminescence, 16 h; series mostly up to 92.4 µM. Put shortly:
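Cytotoxicity was read from cellular ATP (CellTiter-Glo luminescence) after 16 hr at 37 C with 1 uM doxycycline induction. The inducer was added 2 hr after compound transfer to Tet-on ROR gamma CHO cells.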

For assay [6], the target named is Nuclear receptor ROR-gamma (Homo sapiens) (UniProt P51449). The experiment in a line: qHTS assay to identify small molecule antagonists of the retinoid-related orphan receptor gamma (ROR-gamma) signaling pathway (AID 1159521; note: nearly all actives have a fitted effect of over 50% in size; note: potency is the fitted concentration of half-maximal effect). As to conditions: Tet-on RORgamma CHO cells, RORE-luciferase, 16 h; series mostly up to 92.4 µM. The essentials: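 Cells were plated, rested 4 h at 37 C, exposed to compounds for 2 h, then given 1 uM final doxycycline hyclate to induce RORγ expression. After 16 h, ONE-Glo luminescence from the ROR response element reporter was measured.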

Assay [7] is described as follows: qHTS assay to identify small molecule agonists of the AP-1 signaling pathway - cell viability counter screen (AID 1159525; calls by dose curve; note: nearly all actives have a fitted effect of over 55% in size; note: potency is the fitted concentration of half-maximal effect). To be noted: ME-180 AP-1-bla cells viability, ATP luminescence, 5 h; series mostly up to 76.8 µM. The essentials:
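Luminescent ATP readout (Cell Titer Glo, 30 min RT), normalised to DMSO and tetra n-octyl ammonium bromide controls. Cells were ME-180 AP-1-bla in 0.5% dialyzed FBS Opti-MEM, with a 5 h, 37 °C compound exposure.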

Assay [8] can be described thus: qHTS assay to identify small molecule agonists of the AP-1 signaling pathway (AID 1159526; calls by dose curve). As to conditions: ME-180 (cervical carcinoma) AP-1-bla reporter, beta-lactamase FRET ratio, 5 h; series mostly up to 76.8 µM.
For assay [9], the target named is Retinoic acid receptor RXR-alpha (Homo sapiens) (UniProt P19793). The experiment in a line: qHTS assay to identify small molecule agonists of the RXR signaling pathway (AID 1159527; calls by dose curve; note: nearly all actives have a fitted effect of over 35% in size; note: potency is the fitted concentration of half-maximal effect). As to conditions: HEK293T RXRa-UAS-bla, beta-lactamase ratio, 16 h; series mostly up to 76.8 µM. Put shortly:
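Cells plated at 2,000/well, rested 5 hr at 37 C, pin-dosed with DMSO compound solutions, incubated 16 hr, then loaded with B/G FRET substrate for 2 hr at RT before dual-emission fluorescence reading.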

Chain of Retinoic acid receptor RXR-alpha (Homo sapiens) (P19793 whole entry, looked up): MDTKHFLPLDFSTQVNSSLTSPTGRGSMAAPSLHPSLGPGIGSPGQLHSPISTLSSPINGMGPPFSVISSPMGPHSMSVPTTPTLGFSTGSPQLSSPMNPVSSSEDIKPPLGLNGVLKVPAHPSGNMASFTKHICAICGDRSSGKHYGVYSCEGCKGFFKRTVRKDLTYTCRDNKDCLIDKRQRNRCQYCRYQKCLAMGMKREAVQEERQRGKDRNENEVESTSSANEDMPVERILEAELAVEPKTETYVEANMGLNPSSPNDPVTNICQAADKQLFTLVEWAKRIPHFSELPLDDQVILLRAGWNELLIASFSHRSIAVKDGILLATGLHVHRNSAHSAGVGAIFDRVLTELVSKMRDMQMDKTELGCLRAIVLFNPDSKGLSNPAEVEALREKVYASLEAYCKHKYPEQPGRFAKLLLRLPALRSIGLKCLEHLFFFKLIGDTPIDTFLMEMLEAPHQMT

On to `CN(C)CCCN1c2ccccc2Sc2ccc(Cl)cc21`, for which the Potency in assay [1] was 21.9 µM (active); in [2], 24.5 µM (active) and inactive; in assay [6], 34.4 µM (active). The Potency result in [3], in assay [4], in [5] and in assay [7] was “inactive” throughout.
`O=C(O)c1ccc(O)cc1`: the Potency result in [1], in [2], in [3], in assay [4], in assay [5] and in assay [6] was “inactive” in each case. For the same molecule, the Potency result in assay [7], in assay [8] and in assay [9] was “inactive” in each case.
`CCCCCCOCCOCCO`: the Potency entry in assay [1], in assay [2], in assay [3], in assay [4], in assay [5] and in [6] was “inactive” each time. The Potency entry in assay [7] and in assay [8] was “inactive” in each case. For the same molecule, in assay [9], the Potency entry was “inactive and 43.6 µM (active)”.
As to `Cc1ccc(C(C)(C)C)c(O)c1`, the Potency result in assay [1], in assay [3], in assay [4], in assay [5], in [6] and in assay [9] was “inactive” each time.
`CCCOCCO`: the Potency result in assay [1], in [2], in assay [3], in assay [4], in assay [5] and in assay [7] was “inactive” throughout. Moreover, the Potency entry in assay [8] and in assay [9] was “inactive” each time.
With `IC(I)I`, the Potency entry in assay [1], in [2], in [3], in assay [4], in assay [5] and in assay [6] was “inactive” in each case. Also, the Potency result in [7] and in assay [9] was “inactive” throughout.
In the case of `Cc1ccc(N)c([N+](=O)[O-])c1`, the Potency result in [1], in assay [3], in assay [4], in assay [5], in assay [6] and in assay [7] was “inactive” each time. The Potency result in [8] and in assay [9] was “inactive” in each case.
For `[O-]/[N+](=N\O)c1ccccc1`, the Potency result in assay [1], in assay [2], in assay [3], in [4], in assay [5] and in [6] was “inactive” each time. Further, the Potency entry in [7], in assay [8] and in [9] was “inactive” throughout.
For the molecule `CC(=O)[C@H]1CC[C@H]2[C@@H]3CC=C4C[C@@H](O)CC[C@]4(C)[C@H]3CC[C@]12C`, the Potency entry in [1], in assay [2], in assay [3], in assay [4], in [5] and in assay [7] was “inactive” each time. In addition, the Potency entry in assay [8] was “inactive”. The Potency in [6] is 13.7 µM (active).
For the molecule `CC(=O)[C@@]1(O)CC[C@H]2[C@@H]3C[C@H](C)C4=CC(=O)C=C[C@]4(C)[C@@]3(F)[C@@H](O)C[C@@]21C`, the Potency result in assay [1], in assay [2], in assay [3], in [4], in [5] and in assay [7] was “inactive” in each case. For the same molecule, the Potency result in assay [8] and in assay [9] was “inactive” in each case.
For the molecule `COC(=O)c1ccc(C)cc1`, the Potency entry in assay [1], in [3], in assay [4], in assay [5], in assay [6] and in [7] was “inactive” each time. Moreover, the Potency result in [8] and in assay [9] was “inactive” in each case.
Turning to `C=CCOC(=O)C(=C)C`, the Potency result in [1], in assay [2], in assay [3], in [4], in [5] and in assay [6] was “inactive” throughout. Also, the Potency entry in assay [7], in assay [8] and in assay [9] was “inactive” throughout.
In the case of `CC1(C)C(C=C(Cl)Cl)C1C(=O)OCc1cccc(Oc2ccccc2)c1` (configuration not stated), the Potency entry in [1], in assay [3], in assay [4], in assay [5], in assay [7] and in [8] was “inactive” each time. For the same molecule, the Potency result in assay [9] is “inactive”. For the same molecule, the Potency in assay [6] is 54.1 µM (active) and inactive.
With `CC(=O)Oc1ccc(C(c2ccc(OC(C)=O)cc2)c2ccccn2)cc1`, the Potency entry in assay [1], in [2], in [3], in [5], in assay [6] and in [9] was “inactive” in each case. In addition, the Potency in assay [7] was 109 nM (active) and 952 nM (active).
As to `CC(C)(C)c1cccc(C(C)(C)C)c1O`, the Potency result in assay [1], in [2], in assay [3], in [4], in assay [5] and in assay [7] was “inactive” each time. Also, the Potency result in assay [8] is “inactive”.
`COCCOCCOCCO`: the Potency result in assay [1], in assay [3], in [4], in assay [5], in assay [6] and in assay [7] was “inactive” throughout. For the same molecule, the Potency result in assay [8] and in [9] was “inactive” throughout.
Regarding `c1ccc2c(c1)[nH]c1ccccc12`, the Potency entry in [1], in assay [3], in assay [4], in assay [5], in assay [7] and in [8] was “inactive” in each case. In addition, in assay [9], the Potency entry was “inactive”.
For `Nc1cc([N+](=O)[O-])ccc1C(=O)O`, the Potency result in assay [1], in [2], in assay [3], in [4], in assay [5] and in assay [6] was “inactive” each time. Moreover, the Potency entry in [7], in assay [8] and in [9] was “inactive” in each case.
For the molecule `CCCCCCCCCCC(CO)CCCCCCCC` (configuration not stated), the Potency result in [1], in [2], in assay [3], in assay [4], in assay [5] and in [7] was “inactive” each time. Further, the Potency entry in assay [8] and in assay [9] was “inactive” each time.
With `CCc1cccc2c3c([nH]c12)C(CC)(CC(=O)O)OCC3` (configuration not stated), the Potency result in assay [1], in [2], in [3], in [4], in assay [5] and in assay [6] was “inactive” throughout. Besides, the Potency result in assay [7], in assay [8] and in [9] was “inactive” throughout.
Turning to `CC(=O)O[C@]1(C(C)=O)CC[C@H]2[C@@H]3C=C(Cl)C4=CC(=O)CC[C@]4(C)[C@H]3CC[C@@]21C`, the Potency in [1] is 43.6 µM (active) and inactive. Also, the Potency entry in [2], in [3], in assay [4], in assay [5] and in assay [7] was “inactive” in each case.
Turning to `COc1ccc(-c2coc3cc(O)cc(O)c3c2=O)cc1`, the Potency result in [1], in assay [2], in assay [3], in assay [4], in assay [5] and in assay [9] was “inactive” each time.
Take `COc1cc([C@H]2Oc3cc([C@H]4Oc5cc(O)cc(O)c5C(=O)[C@@H]4O)ccc3O[C@@H]2CO)ccc1O`: the Potency result in assay [1], in assay [3], in assay [4], in assay [5], in assay [6] and in [7] was “inactive” each time. For the same molecule, the Potency entry in [8] and in [9] was “inactive” throughout.
In the case of `CN(C)/N=N/c1nc[nH]c1C(N)=O`, the Potency result in assay [1], in assay [2], in assay [3], in [4], in assay [5] and in assay [6] was “inactive” in each case. Also, the Potency entry in assay [7], in assay [8] and in assay [9] was “inactive” in each case.
In the case of `FC(F)(F)C(Cl)Br` (configuration not stated), the Potency entry in [1], in assay [2], in [3], in assay [4], in assay [5] and in [7] was “inactive” each time. Further, the Potency result in [8] and in assay [9] was “inactive” throughout.
For the molecule `CC(C)[N+](C)(CCOC(=O)C1c2ccccc2Oc2ccccc21)C(C)C`, the Potency result in [1], in assay [2], in assay [3], in assay [4], in assay [5] and in assay [6] was “inactive” each time. Further, the Potency entry in assay [7] and in [8] was “inactive” each time.
As to `CCCCCC=O`, the Potency result in assay [1], in [3], in assay [4], in assay [5], in assay [7] and in [8] was “inactive” throughout. Further, in [9], the Potency result was “inactive”.

Values taken from PubChem BioAssay (Tox21).
